Compounds without any hit were thinned out: in the full panel of roughly 79,000, 15% have a hit. Cut-off read from the data, not from the text of the source: active = growth inhibition above about 70%; inactive = the rest. Where a SMILES comes first, the peptide text is derived from it. The star is where a group is joined. Boc = CC(C)(C)OC(=O)*
How the values were obtained:
[1] = NCI Yeast Anticancer Drug Screen. Data for the rad50 strain (AID 155);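 note: 0% = growth of vehicle-only cultures of the same strain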; conditions: S. cerevisiae rad50 strain growth inhibition; at 50.0 µM; hits give high values
How it was run: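 Readout: growth inhibition relative to vehicle-treated cultures. Compound exposure was carried out in a genetically defined yeast strain deficient in DNA damage repair.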

[2] = NCI Yeast Anticancer Drug Screen. Data for the mec2-1 strain (AID 157); conditions: S. cerevisiae mec2-1 strain, at 50.0 µM, hits give high values
How it was run: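 Each compound was tested on mec2-1 yeast, a strain altered in DNA damage repair or cell cycle control. Growth inhibition is reported relative to vehicle.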

[3] = NCI Yeast Anticancer Drug Screen. Data for the sgs1 mgt1 strain (AID 161);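 note: 0% = growth of cultures given vehicle only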; conditions: S. cerevisiae sgs1 mgt1 strain, at 50.0 µM, hits give high values
How it was run: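 Mutant yeast exposed to compound; growth scored against vehicle-only wells.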

[4] = NCI Yeast Anticancer Drug Screen. Data for the cln2 rad14 strain (AID 165);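 note: 0% = growth equal to vehicle treated cultures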; conditions: S. cerevisiae cln2 rad14 strain, at 50.0 µM, hits give high values
How it was run: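 Test compounds were added to cln2 rad14 yeast cultures; inhibition of growth was then determined by comparison with vehicle treatment.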

[5] = NCI Yeast Anticancer Drug Screen. Data for the bub3 strain (AID 167); conditions: S. cerevisiae bub3 mutant strain, at 50.0 µM, hits give high values
How it was run: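 Readout: yeast growth inhibition, expressed relative to vehicle-only wells. The test organism is a mutant strain from a panel with lesions in DNA repair or checkpoint genes.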

[6] = NCI Yeast Anticancer Drug Screen. Data for the mlh1 rad18 strain (AID 175); conditions: S. cerevisiae mlh1 rad18 strain growth inhibition; at 50.0 µM; hits give high values
How it was run: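 Inhibition values reflect reduced growth of mutant yeast versus vehicle-treated controls following compound exposure; the mutations affect DNA damage repair.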

Measured: growth inhibition

C/C([O-])=C(/c1nc(-c2ccc([N+](=O)[O-])o2)no1)[n+]1cc(C)ccc1C
inactive: [1] 19.3% | [2] 14% | [3] 18.9% | [4] 21.3% | [5] 7.55% | [6] 16.1%

O=C(Nc1ccc(F)cc1)c1ccc(Cl)cc1Cl
inactive: [1] -7.4% | [2] -28.4% | [3] -9% | [4] 13.7% | [5] -4.2% | [6] -2.35%

O=C1C=CC(c2ccccc2)(c2ccccc2)O1
inactive: [1] -32.7% | [2] -10.8% | [3] -15.3% | [4] -22.4% | [5] -8.35% | [6] -7.1%

O=[N+]([O-])c1ccc2c(Cl)[nH]nc2c1
inactive: [1] 35.1% | [2] 27.6% | [3] 29.8% | [4] 30.8% | [5] 39% | [6] 23.9%

CNC(=O)CNC(=O)C(NC(=O)CNC(=O)C1CCCN1C(=O)C(C)NC(=O)C(NC(=O)OC(C)(C)C)C(C)C)C(C)C (stereo unspecified) (Boc-VAPGVG-NHMe; configuration not given here)
inactive: [1] -12.9% | [2] -23.6% | [3] -11.8% | [4] -11% | [5] -16.2% | [6] -18.2%

CC(=C/c1ccccc1)/C=C1/SC(=S)N(C=C2C(=O)NC(=O)NC2=O)C1=O
inactive: [1] 54.9% | [2] 54.1% | [3] 32.4% | [4] 50.2% | [5] 50.5% | [6] 43.2%

OCc1ccccc1C1CSCSC1
inactive: [1] -7.2% | [2] -29.1% | [3] -37.5% | [4] -30.9% | [5] -21.4% | [6] -12.2%

CC(=O)OCC1OC2OC(C)(C)OC2C1NC(=O)C(F)(F)F (stereo unspecified)
inactive: [1] 16.5% | [2] -2.5% | [3] -8.15% | [4] 10.3% | [5] -5.6% | [6] 9.25%

O=C(O)c1ccc(N=Nc2ccccc2)cc1
inactive: [1] -4.4% | [2] 14.9% | [3] 20.9% | [4] 0.3% | [5] -5.1% | [6] 2.75%

CN(C)CC(CN(C)C)C(=O)c1ccccc1
inactive: [1] 8.6% | [2] 19.6% | [3] 16.3% | [4] -1% | [5] -24.1% | [6] -4.05%

CCOC(=O)c1ccc(NC(=S)NC(=O)c2cccs2)o1
inactive: [1] 43.4% | [2] 49.8% | [3] 39.4% | [4] 36.1% | [5] 31.2% | [6] 63.4%

Cc1csc(=S)n1C
inactive: [1] -15.2% | [2] -3.2% | [3] -17.6% | [4] -5.8% | [5] -12% | [6] 0.4%

Cc1cc(OC(C)C)cc(C)c1C(=O)OCC(C)CN1CCCC1 (stereo unspecified)
inactive: [1] 1.9% | [2] -16.8% | [3] 5.4% | [4] -15.1% | [5] -8.5% | [6] -18.2%

COc1ccc(C2S/C(=C\c3cccc(OC)c3)C(=O)N2NC(=O)Cc2ccccc2)cc1 (stereo unspecified)
inactive: [1] -12.8% | [2] -27.1% | [3] -2.75% | [4] -37.5% | [5] -19.4% | [6] -10.8%

COC(=O)C1OC1C(=O)OC (stereo unspecified)
inactive: [1] -17.4% | [2] -26.5% | [3] 1.15% | [4] -28.9% | [5] 12.3% | [6] 1.6%

CC1(C)C(=O)/C=C\C(=O)C(C)(C)C2=CC=C(O2)C(C)(C)C(=O)C(Br)C(Br)C(=O)C(C)(C)C2=CC=C1O2 (stereo unspecified)
inactive: [1] -20.4% | [2] -18.1% | [3] -68.5% | [4] 5.6% | [5] -34.9% | [6] -27.6%

CC(C)(c1ccc(O)c([N+](=O)[O-])c1)c1ccc(O)c([N+](=O)[O-])c1
inactive: [1] -2.65% | [2] -2.75% | [3] -4.6% | [4] -26.4% | [5] -2.9% | [6] 7.2%

CCN(CC)CCC(C)C(Cc1cccs1)OC(C)=O (stereo unspecified)
inactive: [1] 4.1% | [2] -3.9% | [3] -2.95% | [4] -39% | [5] 35.2% | [6] 5.6%

FC1(F)SC2CCCCCCCCCCC2C1(F)F (stereo unspecified)
inactive: [1] -42.6% | [2] -15.3% | [3] -20.4% | [4] -18.7% | [5] 29.1% | [6] 2.05%

COc1ccc(/C=C/c2ccc3ccccc3n2)cc1
inactive: [1] 3.3% | [2] -20.6% | [3] 1.65% | [4] -46.1% | [5] 9.45% | [6] -16%

Cc1ccccc1C(=O)NNC(=O)c1cccc2ccccc12
inactive: [1] 27.6% | [2] -24.9% | [3] 7.9% | [4] 3.65% | [5] 0.45% | [6] 6.95%

Source: PubChem BioAssay (NCI)
